Rows were chosen to be rich in hits. Some 11% of all compounds tested hit in one or more screens of this group.
HP1b chromo inh = inhibitors of HP1-beta chromodomain binding to methylated histone tails; P83916; AlphaScreen HP1-beta / biotin-H3K9me3 peptide binding; Potency, µM (titrated, usually from 114 µM), most hits filed as inhibitors; hit rate 0.56% among 390,000; AID 540317; also: nearly all actives have a fitted effect of over 70% in size
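HP1-beta protein (50 nM final) preincubated 30 min at room temperature with biotinylated H3(1-18)K9me3 peptide (50 nM) in PBS pH 7.4, 0.01% Tween-20, then compound added for 30 min. AlphaScreen streptavidin donor/nickel chelate acceptor beads (10 ug/mL final), 30 min dark, luminescence read.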
BAZ2B inh = blocks human BAZ2B | Q9UIF8 | AlphaScreen BAZ2B-H3K14Ac peptide displacement | Potency, µM (titrated, usually from 114 µM), hits mostly inhibitors | hit rate 4.4% among 360,000 | AID 504333; also: nearly all actives have a fitted effect of over 60% in size
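BAZ2B 50 nM plus b-H3(5-23)K14Ac 50 nM, PBS pH 7.4/0.01% Tween-20, 30 min RT; compound added (max 110 uM), 30 min RT; streptavidin donor/Ni-chelate acceptor beads 10 ug/mL final, 20 min dark; AlphaScreen read.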
PLK1 PBD inh = PLK1 (human) polo-box domain binding inhibition; Plk1 PBD binding of FITC phosphopeptide, fluorescence polarization; Potency, µM, most hits filed as inhibitors; hit rate 2.8% among 360,000; AID 720504; also: series mostly up to about 57 µM; nearly all actives have a fitted effect of over 65% in size
VDR inh = vitamin D3 receptor (human) inhibition; P11473; hit rate 0.93% among 400,000; Potency, µM, actives largely listed as inhibitors; VDR-SRC2-3 peptide fluorescence polarization, 2 h
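Compounds are added to VDR with labelled SRC2-3 coactivator peptide and held 2 h at room temperature. Inhibition of the VDR–peptide interaction is then read as a change in fluorescence polarization.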
JMJD2A Tudor = inhibitors of human JMJD2A Tudor domain. O75164. AlphaScreen JMJD2A-Tudor / H3K4me3 peptide binding. Potency, µM (top dose mostly 114 µM), usual class: inhibitors. hit rate 4.4% among 390,000; also: nearly all actives have a fitted effect of over 50% in size
G9a inh = G9a (human) methyltransferase inhibition | G9a H3K9 monomethylation, AlphaScreen, 2 h | Potency, µM (highest dose often 102 µM), actives largely listed as inhibitors | hit rate 8.8% among 350,000 | AID 504332; also: nearly all actives have a fitted effect of over 75% in size
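Enzyme 20 nM + cpd, 15 min RT; add b-H3K9 pep 500 nM / SAM 20 uM; 2 h RT; anti-H3K9me1 Ab 0.5 ug/mL + SA donor / anti-rabbit acceptor beads 20 ug/mL each, 10 min; AlphaScreen read.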
Hits are given with their value; – = inactive; ? = inconclusive; · = no result given; [ ] = dose if it differs, or a comment. Calls follow the shape of the dose curve; as a rule, active = well fitted curve in the direction sought with a large enough effect; inconclusive = small, poorly fitted or top-dose-only effect, or another doubt; inactive = no such curve, though single readings can be large; an effect the other way counts as inactive or inconclusive.

SMILES	HP1b chromo inh	BAZ2B inh	PLK1 PBD inh	VDR inh	JMJD2A Tudor	G9a inh
NC(=O)NNc1ccccc1	·	·	·	–	·	–
CCOC(=O)N1CCN(C(=S)Nc2ccc3nc(N4CCN(CC)CC4)cc(C)c3c2)CC1	–	–	–	–	–	?
Cc1cc(C)c(S(=O)(=O)Nc2nnc(CC(C)C)s2)c(C)c1	–	–	–	–	–	·
COc1ccc2c(CCNC(=O)c3ccco3)c[nH]c2c1	–	–	–	–	–	–
CCC(Cc1ccccc1)NC(=O)CN(C)S(=O)(=O)c1ccc2c(c1)c(=O)n(C)c(=O)n2C (stereo not drawn)	–	–	–	–	–	45µM
CC1(C)CC(=O)C(N=Nc2ccc(-c3ccccc3)cc2)=C(O)C1	–	–	–	–	?	–
Nc1ccc(-c2nc3ccccc3[nH]2)cc1	–	–	–	–	–	–
CC(C)C(CCNC1CCN(C)CC1)c1ccc(Cl)cc1 (stereo not drawn)	–	–	–	–	56µM	?
CC1CCCN(C(=S)Nc2ccc(Nc3ccccc3)cc2)C1 (stereo not drawn)	?	–	?	?	?	40µM
CCCC(C)c1nnc(NC(=O)CS(=O)(=O)Cc2ccccc2)s1 (stereo not drawn)	?	–	14µM	?	–	8.9µM
Cc1ccc(C(=O)NCCc2ccc(S(N)(=O)=O)cc2)o1	–	–	–	–	–	–
CC(=O)Nc1ccccc1-c1nc2ccccc2n(C(C)C(=O)Nc2ccccc2C(F)(F)F)c1=O (stereo not drawn)	–	–	·	–	–	?
COCCNC(=O)CCN1C(=O)c2cccnc2Oc2ccc(C)cc21	–	–	·	–	–	–
Cc1ccccc1NC1c2ccccc2C(=O)N1Cc1ccco1 (stereo not drawn)	–	?	–	–	–	44.7µM
O=C(Nc1ccc(O)c(-c2nc3ccccc3o2)c1)c1sc2ccccc2c1Cl	–	?	·	–	–	–
CNC(=O)C(=O)Nc1cc2c3c(c1)CCN3C(=O)CC2	–	–	–	–	–	–
Cc1cccc(C)c1OCCn1c(C2CC(=O)N(c3cccc(Cl)c3)C2)nc2ccccc21 (stereo not drawn)	–	–	·	–	–	–
Cc1ccc(-n2c(-c3ccccc3)c[nH]c2=S)cc1	–	–	?	?	11µM	2.8µM
COc1ccc(C(=O)N2CCc3ccccc32)cc1	–	–	–	–	–	–
COc1ccc(C(=O)NCCn2cc(SCC(=O)Nc3cccc(C)c3)c3ccccc32)cc1	–	50µM	·	–	–	–
OCCNc1nc(-c2ccccc2)nc2ccccc12	–	–	–	–	–	–
CC(C)CC(=O)Nc1c(C(=O)N2CCN(c3ccccc3)CC2)oc2ccccc12	–	–	·	–	–	14µM
O=C(Nc1nc(COc2ccccc2)cs1)C12CC3CC(CC(C3)C1)C2	–	–	–	–	–	44.7µM
O=C1CC(Sc2nnc(-c3ccccc3O)o2)C(=O)N1c1ccccc1 (stereo not drawn)	–	?	?	–	?	7.9µM
COc1ccc(-n2c(Cc3cccn3C)nnc2SCC(=O)Nc2ccc(F)cc2)cc1	–	?	–	?	–	35µM
SMILES	HP1b chromo inh	BAZ2B inh	PLK1 PBD inh	VDR inh	JMJD2A Tudor	G9a inh
Fc1ccccc1-c1cc2ncccc2cn1	–	56µM	–	–	?	–[0.501 µM]
CCn1c(/N=C/c2ccccc2NS(=O)(=O)c2ccc(C)cc2)nc2ccccc21	–	–	–	–	–	–
CC(C)n1c(O)c(N=NC(=O)CNC(=O)Cc2ccc(Cl)cc2)c2ccccc21	–	–	–	–	?	?
CCc1ccc(-c2nc(CS(=O)CC(=O)NCc3ccccc3)c(C)o2)cc1 (stereo not drawn)	–	–	?	–	–	28µM
Cc1cccc(N2CCN(C(=O)C(C)C)CC2)c1C	–	–	29.9µM	–	–[11.4 µM]	–
CCN(CC)C(=O)c1cccc(-c2csc(C(C)(O)c3ccc(OC)cc3)n2)c1 (stereo not drawn)	·	·	–	·	·	·
CCCn1c(O)c(C=Nc2ccccc2)sc1=S	–	–	–	–	–[11.4 µM]	–
c1ccc(-c2ccc(OCCCn3cncn3)cc2)cc1	?	56µM	–	–	–[11.4 µM]	?
COc1ccc2ccccc2c1CN(C)Cc1ccccc1	–	?	–	–	28µM	–[0.501 µM]
O=C(COC(=O)c1ccccc1Br)Nc1cc(S(=O)(=O)N2CCOCC2)ccc1N1CCCC1	–	?	–	–	–	14µM
Cc1cc(=O)n(C)c(=O)n1CCCCOc1ccc([N+](=O)[O-])cc1	–	–	–	–	–[11.4 µM]	–
OC[C@@H]1CN(Cc2ccc(-c3ccccc3)cc2)C[C@H](n2cnc3c(NC4CCC4)ncnc32)O1	·	·	–	·	·	·
COc1ccc(-c2csc(Nc3ccc(S(=O)(=O)Nc4cc(C)on4)cc3)n2)cc1	–	?	18.9µM	–	?	44.7µM
COc1ccc(C(=O)Nc2cnc(NC(=O)c3cccs3)cc2C)cc1	–	–	–	–	–	–
COc1cc(/C=C(\CCC(=O)O)c2nc3ccccc3s2)ccc1OCC(=O)Nc1c(Cl)cccc1Cl	–	·	?	–	?	·
COc1cccc(C(=O)NCC(=O)OCC(=O)Nc2ncc(Cl)cc2Cl)c1	–	?	–	–	–	?
O=C(Cn1ccnc1)c1ccc(O)c(O)c1	–	56µM	–	–	22µM	?
Cc1cccc(N2CCC(N3CCN(C4CCCCC4)C(CCO)C3)CC2)c1C (stereo not drawn)	–	45µM	–	–	–	16µM
CC(C)C[C@H](N)c1nnc(SCc2ccc(Cl)cc2)o1	–	–	–	–	–	–[12.7 µM]
CC(Nc1ccc2ccccc2c1)C(=O)N/N=C/c1ccncc1 (stereo not drawn)	–	–	–	–	–	–[12.7 µM]
O=C(O)CSc1ncnc2sc3c(c12)CCCC3	–	–	–	–	–	·
Cc1ccc(N=C2NC(=O)C(CO)(CO)S2)cc1	–	–	–	–	–	–
O=C(Nn1cnnc1)c1cc(-c2ccccn2)nc2ccccc12	–	–	–	–	–	–[12.7 µM]
